{"source": "PubChem BioAssay (NCATS)", "note": "Inconclusive results are not listed. A call without a number means that no potency is given here. Active and inactive are the calls of the source. The call rests on the fitted dose curve; in most records, active means well fitted inhibition curve with a large enough effect; inconclusive means small, poorly fitted or top-dose-only effect; inactive means flat fitted curve, though single readings scatter."}
{"tested_on": "Zika virus NS2B-NS3 protease", "test": "Primary screen GU AMC qHTS for Zika virus inhibitors (AID 1347154); further: nearly all actives have a fitted effect of over 70% in size", "conditions": "Zika NS2B-NS3 unlinked protease, AMC fluorogenic substrate; series mostly up to 54.1 µM", "procedure,_shortened": "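Fluorogenic AMC-substrate cleavage by noncovalent NS2B-NS3 protease complex (25 nM, pH 8.0 Tris buffer with Tween 20) followed for 15 minutes at room temperature (~20% conversion). Percent inhibition from ex340/em450 signal change, fitted by 4-parameter Hill equation.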"}
{"smiles": "CCCOC(=O)c1ccccc1", "Potency": "inactive"}
{"smiles": "NC(CSCC(=O)O)C(=O)O", "note": "(stereo not given)", "Potency": "inactive"}
{"smiles": "NCCNCCNCCN", "Potency": "inactive"}
{"smiles": "Cc1cc2c(cc1S(N)(=O)=O)S(=O)(=O)CCC2", "Potency": "inactive"}
{"smiles": "CO/N=C(\\C(=O)N[C@@H]1C(=O)N2C(C(=O)O)=C(CSc3nc(=O)c(O)nn3C)CS[C@H]12)c1csc(N)n1", "Potency": "inactive"}
{"smiles": "CN(C)CCN(Cc1ccccc1)c1ccccn1", "Potency": "inactive"}
{"smiles": "C[C@H](N)[C@H](O)c1cccc(O)c1", "Potency": "inactive"}
{"smiles": "C=Cc1c(C)c2cc3[nH]c(cc4nc(cc5nc(cc1[nH]2)C(C)=C5CCC(=O)O)C(CCC(=O)O)=C4C)c(C)c3C=C", "Potency": "inactive"}
{"smiles": "CCCc1c(OCCCCc2nn[nH]n2)ccc(C(C)=O)c1O", "Potency": "inactive"}
{"smiles": "CC1=C(C/C=C(\\C)CCC[C@H](C)CCC[C@H](C)CCCC(C)C)C(=O)c2ccccc2C1=O", "Potency": "inactive"}
{"smiles": "C=CCn1c(=O)n([C@@H]2O[C@H](CO)[C@@H](O)[C@H]2O)c2nc(N)[nH]c(=O)c21", "Potency": "inactive"}
{"smiles": "CC(=O)Oc1c(C)c(C)c2c(c1C)CC[C@@](C)(CCC[C@H](C)CCC[C@H](C)CCCC(C)C)O2", "Potency": "inactive"}
{"smiles": "Cc1ncc(COP(=O)(O)O)c(C=O)c1O", "Potency": "inactive"}
{"smiles": "CC(=O)Nc1ccc(/C=N/NC(N)=S)cc1", "Potency": "inactive"}
{"smiles": "CC1(C)[C@@H]2CC[C@@]1(C)C(=O)C2", "Potency": "inactive"}
{"smiles": "Cn1cc[nH]c1=S", "Potency": "inactive"}
{"smiles": "CC[N+](CC)(CC)CCOc1ccc(/C=C/c2ccccc2)cc1", "Potency": "inactive"}
{"smiles": "COc1ccccc1O", "Potency": "inactive"}
{"smiles": "N[C@H]1C(O)O[C@H](CO)[C@@H](O)[C@@H]1O", "note": "(stereo not given in full)", "Potency": "inactive"}
{"smiles": "N[C@@H](CSSC[C@H](N)C(=O)O)C(=O)O", "activity change, negative = inhibition": "4.84% [at 0.59 µM] (inactive)"}
